Bioassay records from PubChem BioAssay.
Most compounds without a hit are left out; they make up all but 3% or so of the library.
SKKanGAS inh – S. pyogenes SKKanGAS growth inhibitors in kanamycin, primary screen, streptokinase expression inhibitor project, SKKanGAS strain, BacTiter-Glo luminescence | 6 h | inhibition, % at 7.5 µM | 300,000 tested, 1.3% active;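 active means mean replicate score, as percent of positive control median, at least 50; inconclusive means mean below 50 but one replicate at or above 50; inactive means mean and every replicate below 50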;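 further: strain carries kanamycin resistance gene driven by streptokinase promoter and grows in 40 µg/ml kanamycin; loss of luminescence reflects streptokinase promoter inhibition or plain growth inhibition; 0% = median of DMSO wells and 100% = positive control at its reference dose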
aSyn 5UTR inh – MLPCN primary screen, SNCA 5' untranslated region. alpha-synuclein 5'UTR reporter, inhibitor activity. inhibition, % (tested at 7.5 µM). 300,000 tested, 0.82% active. AID 1813, 2009; in the data active means inhibition above about 60%; inconclusive means no clear call, values can overlap the other calls;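 further: H4 neuroglioblastoma cells stably carrying SNCA 5'UTR luciferase fusion; 0% = DMSO wells and 100% = positive control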
KLF5 inh – KLF5 expression inhibitors, primary screen, DLD-1 cells, luminescence | DLD-1 KLF5 promoter-luciferase reporter | 290,000 tested, 0.23% active | inhibition, % at 5 µM;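 active means inhibition above a per-plate limit of that plate's mean compound inhibition plus 3 SD, cut at about 60% in these data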;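 further: 0% = DMSO wells and 100% = LY294002 at 200 µM; higher means less KLF5 promoter-driven luciferase light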
IEC-6 cytotox – cytotoxicity in IEC-6 intestinal epithelial cells, primary screen, cytotoxicity control for KLF5 inhibitor project, cell-based, luminescence. AID 1825, 2009. inhibition, % at 5 µM. 290,000 tested, 0.78% active. IEC-6 cytotoxicity, luminescence viability;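 further: 0% = plate median of test compound wells and 100% = cytotoxic reference compound wells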
CSC inhib – cancer stem cell viability inhibitors, primary screen, luminescence | inhibition, % at 7.5 µM | cancer stem cell-like cells viability | 300,000 tested, 1.1% active; in the data active means inhibition above about 75%; inconclusive means no clear call, values can overlap the other calls; tested in HMLE shEcad cells
IEC-6 cytotox cf – cytotoxic compounds in IEC-6 epithelial cells, confirmation, cytotoxicity control, cell-based, luminescence; IEC-6 rat intestinal epithelial viability; 1,900 tested, 63% active; inhibition, % at 5 µM; shares compounds with IEC-6 cytotox;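 further: 0% = vehicle and 100% = reference cytotoxic drug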
* hit, by the source's call; ? = inconclusive; / = no result given. Unless noted, no stated cut-off is given here; in the data, active means inhibition above about 22%; inactive means the rest.

SMILES	SKKanGAS inh	aSyn 5UTR inh	KLF5 inh	IEC-6 cytotox	CSC inhib	IEC-6 cytotox cf
Cc1ccsc1C(=O)NNC(=O)c1ccc(NS(=O)(=O)c2cccs2)cc1	18	10	/	/	/	/
O=C(CCCc1nc(-c2ccccc2)no1)NC1CCCCC1	-5	-4	-13	-4	-14	/
CCCN(CCC)CCCNC(=O)c1cc2c(=O)n(CC)c3ccccc3c2s1	7	-300	0	22*	5	19
Cc1ccc(C(=O)Sc2cccccc2=O)cc1	37	-109	31	99*	28	101*
CN(CC(=O)N1CCN(Cc2ccccc2)CC1)C(=O)Cc1cccc2ccccc12	/	/	/	/	-11	/
Cc1cc(C)c[n+](C2=C([O-])c3ccccc3C(=O)/C2=N\S(=O)(=O)c2cccs2)c1	?	24	-1	-5	24	/
CC1(C)CC(NC(=O)C(Cl)(Cl)Cl)CC(C)(C)N1	-2	-5	-18	-9	-12	/
COc1ccc(C(CNC(=O)c2oc3ccc(OC)cc3c2C)N2CCCC2)cc1 (stereo not given)	-1	-31	/	/	12	/
CCOC(=O)Nc1nc(-c2ccccc2)c(C(=O)c2ccccc2)s1	18	117*	55	86*	62	58*
CCN1/C(=C/C=C/c2oc3ccc(-c4ccccc4)cc3[n+]2CC)Oc2ccc(-c3ccccc3)cc21	93*	140*	15	61*	116*	5
CC(=O)Nc1ccc(C(=O)OCCC(C)C)cc1	-5	-31	-52	25*	2	23*
CCOc1ccc(-c2cc(C(=O)N/N=C(\C)c3cccnc3)c3ccccc3n2)cc1	14	-92	-19	36*	8	11
CCCCN(CCCC)S(=O)(=O)c1c(C)[nH]c(=O)[nH]c1=O	7	-4	-5	3	-2	/
COC(=O)[C@@H]1Cc2c([nH]c3ccccc23)C(C)(C)N1C(=O)CCl	-2	?	-35	95*	11	36*
COc1ccc2c(c1)C(C)=CC(C)(C)N2S(=O)(=O)c1ccc(Br)cc1	27	-86	22	68*	-9	57*
Cc1sc2nc(-c3ccccn3)[nH]c(=O)c2c1-c1ccccc1	80*	/	-14	28*	21	33*
Cc1noc(C)c1CSc1nc2ccccc2c(=O)n1-c1ccccc1	10	1	7	30*	6	38*
O=C(Nc1ccc(Cl)cn1)c1cccc2ccccc12	3	-18	-3	44*	59	25*
CCC1CCCCN1CCCNC(=O)CN1C(=O)COc2ccccc21 (stereo not given)	-2	-19	-18	3	-10	/
Cc1cc(=O)oc2cc(OCCc3ccccc3)ccc12	3	-50	-132	44*	22	22*
O=C(CN1CCCCC1)N=Nc1c(O)[nH]c2ccccc12	7	-24	-23	-1	-13	/
CCOc1ccccc1N(CC(=O)NC(C)(C)C)C(=O)CCC(=O)Nc1nccs1	-5	0	-7	-2	-15	/
Cc1oc(-c2cccc(Cl)c2)nc1CN1CCC(C(=O)NCCCN2CC(C)CC(C)C2)CC1 (stereo not given)	-5	4	-27	22*	-14	53*
Cc1ccc(Cl)cc1NC(=S)N/N=C/c1cccc2ccccc12	80*	38	45	79*	?	67*
COCc1ccc(C(=O)N2CCCC(C(=O)c3ccc(SC)cc3)C2)s1 (stereo not given)	0	-16	-14	1	-7	/
SMILES	SKKanGAS inh	aSyn 5UTR inh	KLF5 inh	IEC-6 cytotox	CSC inhib	IEC-6 cytotox cf
CN(C)c1ccc(-c2nn3c(-c4ccccc4Cl)nnc3s2)cc1	19	82*	23	35*	59	57*
CCSc1nsc(NC(=O)Nc2cccc(F)c2)n1	66*	36	-14	46*	93*	32*
Cc1ccccc1SCC(=O)OCC(=O)N(C)c1c(N)n(Cc2ccccc2)c(=O)[nH]c1=O	2	8	/	/	-9	/
O=C(O)c1cccc(NC(=S)NC(NC(=O)c2cccc([N+](=O)[O-])c2)C(Cl)(Cl)Cl)c1 (stereo not given)	7	-39	7	5	-3	/
CN1CC(c2ccccn2)C2(SC(=S)N(Cc3ccccc3)C2=O)C12C(=O)Nc1ccccc12 (stereo not given)	-3	-45	-15	14	28	/
CCOc1cc(/C=N/Nc2cc(C)nc(-n3nc(C)cc3C)n2)ccc1O	66*	68*	4	54*	25	16
CC(=O)c1cccc(NC(=S)Nc2cccc3ccccc23)c1	0	-80	-38	28*	8	-1
CS(=O)(=O)NCc1ccc(C(=O)NC2CCCCC2)cc1	-2	22	-6	37*	-13	11
O=C(CSc1nc2nn(-c3ccccc3)c(=O)c-2c2n1CCCCC2)Nc1ccc(OC(F)F)cc1	/	/	/	/	4	/
O=c1c2oc3ccccc3c2ncn1Cc1ccccc1Cl	13	-9	-18	37*	-7	26*
O=C(Nc1nnc(SCc2ccc(F)cc2)s1)c1ccc2ncsc2c1	-10	-100	-68	-2	/	/
O=c1oc(-c2ccccc2)cc(Cl)c1Cl	4	-198	-7	31*	26	21
COCC1CCN(C(=O)C2CCC(=O)N(C3CCCCCC3)C2)CC1 (stereo not given)	1	3	-39	1	-8	/
Cc1ccc(-c2nc3ccccc3n3c(C)nnc23)cc1	/	/	-15	5	/	/
O=C(CSc1cn(CCNC(=O)c2cccs2)c2ccccc12)NC1CCCC1	4	-7	-7	-2	-10	/
NS(=O)(=O)c1ccc(NC(=O)c2cc(-c3cccs3)nc3ccccc23)cc1	-6	10	-3	2	10	/
COc1ccccc1C(=O)Nc1nc2ccccc2s1	48	109*	22	29*	105*	28*
Clc1ccc2nc(COc3ccccc3)[nH]c2c1	1	-151	-116	27*	41	12
O=c1c2oc3ccccc3c2ncn1Cc1ccccc1F	14	-10	-27	34*	-1	12
CC1=C(C(=O)OCc2ccc3c(c2)OCO3)C(c2ccc(F)cc2)NC(=O)N1 (stereo not given)	6	19	41	38*	55	47*
CC(C)(C)C(=O)Nc1ccc(/C=C/C(=O)c2ccco2)cc1	7	-40	-141	4	5	/
O=C(NN=Cc1c(O)ccc2ccccc12)c1ccc2c(c1)OCO2	/	/	/	/	10	/
Cc1ccc(Nc2nc(=O)c3cccnc3s2)cc1	1	-228	-39	37*	-11	39*
CC(=O)NC1=C(Nc2ccc(N(C)C)cc2)C(=O)c2ccccc2C1=O	14	-20	-141	67*	45	41*
C/C(=N\NC(=O)c1nnn(-c2nonc2N)c1CN1CCc2ccccc21)c1ccccc1O	18	75*	46	54*	91*	56*
COc1cc(OC)cc(C(=O)NN(CCC#N)C2=NS(=O)(=O)c3ccccc32)c1	-1	14	-8	3	-7	/
O=C(N/N=C/c1c(-c2ccccc2)[nH]c2ccccc12)c1cccnc1	4	-34	13	58*	4	23*
